Anthrax LF inh2 – anthrax lethal factor protease inhibition. P15917. multiplex microsphere protease cleavage assay, LF. hit rate 0.12% among 360,000. inhibition, % at 10 µM
Target sequence (P15917 whole entry, looked up): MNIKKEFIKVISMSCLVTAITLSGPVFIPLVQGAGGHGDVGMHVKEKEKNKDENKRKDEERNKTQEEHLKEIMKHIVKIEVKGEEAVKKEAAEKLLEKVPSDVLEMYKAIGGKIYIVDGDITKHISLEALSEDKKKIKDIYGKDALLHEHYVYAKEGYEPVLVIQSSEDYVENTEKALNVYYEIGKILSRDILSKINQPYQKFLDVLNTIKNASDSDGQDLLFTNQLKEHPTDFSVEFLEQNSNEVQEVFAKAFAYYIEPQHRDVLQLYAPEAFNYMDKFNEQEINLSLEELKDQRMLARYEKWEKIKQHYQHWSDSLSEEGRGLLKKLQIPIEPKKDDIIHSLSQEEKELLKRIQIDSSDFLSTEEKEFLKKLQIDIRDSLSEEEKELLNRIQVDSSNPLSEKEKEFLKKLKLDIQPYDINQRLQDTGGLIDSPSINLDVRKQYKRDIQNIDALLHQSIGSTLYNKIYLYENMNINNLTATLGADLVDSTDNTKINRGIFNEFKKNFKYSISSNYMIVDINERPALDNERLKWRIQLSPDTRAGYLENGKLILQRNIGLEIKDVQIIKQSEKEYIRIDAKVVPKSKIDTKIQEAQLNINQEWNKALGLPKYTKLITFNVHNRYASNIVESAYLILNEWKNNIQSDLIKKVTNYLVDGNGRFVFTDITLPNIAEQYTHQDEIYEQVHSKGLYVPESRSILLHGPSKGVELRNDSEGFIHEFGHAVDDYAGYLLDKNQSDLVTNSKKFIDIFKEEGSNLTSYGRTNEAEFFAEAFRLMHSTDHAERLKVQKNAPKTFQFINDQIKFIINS
BoNT A protease – inhibitors of Botulinum neurotoxin A light chain protease | AID 588499 | hit rate 0.17% among 360,000 | multiplex microsphere protease substrate cleavage, flow cytometry | inhibition, % at 10 µM
Autofluor counter – flagged as autofluorescent in microsphere protease counterscreen; compound autofluorescence counterscreen, microsphere flow cytometry; stronger effect = higher value; fluorescence intensity (test concentration not listed); hit rate 3.1% among 360,000; in the data active = fluorescence intensity above about 16000; inconclusive = no clear call, values can overlap the other calls
BoNT F protease – BoNT F light chain protease inhibition; Multiplex microsphere protease cleavage assay, flow cytometry; inhibition, % at 10 µM; hit rate 0.22% among 360,000; in the data active = inhibition above about 35%, passing the limit was not always enough; inconclusive = no clear call, values can overlap the other calls
Each line names hits and unclear results; the compound was inactive in the other large screens. The list is not random: actives were taken first. Their share in the collection is about 3.5%. Rule as the data show it, unless noted: active = inhibition above about 30%; inconclusive = no clear call, values can overlap the other calls; inactive = below that.

CCOC(=O)c1sc(NC(=O)Cn2nnc3sc4c(c3c2=O)CCCC4)nc1C	none
O=C(Cn1cnc2sc(-c3ccccc3)cc2c1=O)NCc1ccccc1	none
Cc1ccc2c(c1)-c1cc(C)nn1C(c1ccc3c(c1)OCO3)N2 (configuration not stated)	Anthrax LF inh2 inconclusive, Autofluor counter inconclusive
Cc1c(Cl)ccc2c1NC(=O)[C@]21N[C@@H](Cc2ccccc2)[C@H]2C(=O)N(c3ccc(F)cc3)C(=O)[C@H]21	BoNT A protease inconclusive, Autofluor counter 23930
O=C(NCCCN1CCN(c2cccc(Cl)c2)CC1)C1(S(=O)(=O)c2ccc(Cl)cc2)CC1	none
CC(=O)c1ccc(N2CCN(CC(=O)NC(=O)NCc3ccccc3)CC2)cc1	none
O=C(Cc1c[nH]c2ccccc12)N1CCN(S(=O)(=O)c2cccc(Cl)c2Cl)CC1	none
CC(C)[C@H](NC(=O)[C@H]1N2C(=O)c3ccccc3C2SC1(C)C)C(=O)NCc1ccco1 (some centres not stated)	Autofluor counter inconclusive
Cc1ccsc1C(=O)N1CCCC(N2CCN(c3cccc(Cl)c3)CC2)C1 (configuration not stated)	none
Cn1c(=O)oc2cc(S(=O)(=O)N3CCC(C(=O)N4CC=C(c5ccccc5)CC4)CC3)ccc21	none
O=C(COc1ccc(F)cc1Br)NCc1ccccn1	none
Cc1ccc(S(=O)(=O)c2nc(NCc3ccc4c(c3)OCO4)sc2Cl)cc1	Autofluor counter 25130
Cc1cnn(CCC(=O)NNC(=S)NCC(C)C)c1	none
COc1ccc(NC(=O)N2CC(C)OC(C)C2)cc1OC (configuration not stated)	Autofluor counter 24184
CCCOc1ccc(NC(=O)C2CC(=O)N3CCCN=C3S2)cc1 (configuration not stated)	Autofluor counter 23005
Cc1ccc(C(=O)NC2CCCc3ccccc32)o1 (configuration not stated)	Autofluor counter 22743
COc1ccccc1N1CCN(Cc2ccc(Br)o2)CC1	Autofluor counter 22305
O=C(O)c1cc(-c2ccc(Cl)c(Cl)c2)n(-c2ccccc2)n1	none
COc1cccc(C(C(=O)NC2CCCC2)N(C(=O)CNC(=O)c2ccco2)c2cccnc2)c1 (configuration not stated)	none
COc1cccc(-n2nc(C(=O)N3CC(C)CC(C)C3)c3ccccc3c2=O)c1 (configuration not stated)	Autofluor counter 20358
CCCCn1c(SCC(=O)Nc2nnc(CC)s2)nc2ccccc2c1=O	BoNT A protease inconclusive, Autofluor counter 22336
O=C1N(CN2CCN(c3cccc(Cl)c3)CC2)c2ccccc2C12OCCCO2	Autofluor counter 21061
N#Cc1nc(-c2ccc(F)cc2)oc1N1CCC(C(N)=O)CC1	none
CCN(CC)CCCNC(=O)CC1Oc2ccc(C)cc2NC1=O (configuration not stated)	none
Cc1cccnc1Sc1c([N+](=O)[O-])ncn1C	none
CCn1c(C)nc2c(=O)oc3ccccc3c21	Autofluor counter 21816
COc1cc(OC)c(CNC2CCCCCC2)cc1Br	none
CCC1(CC)C(=O)NC(=NCCc2c[nH]c3ccccc23)NC1=O	Autofluor counter 17043
O=C(C1CCN(S(=O)(=O)c2ccccc2)CC1)N1CCCCC1	none
O=C(CSc1ncn(-c2ccccc2)n1)NCc1ccccc1	BoNT A protease inconclusive, Autofluor counter 23754
Cc1cc(Br)c2c(c1)/C(=C/C(=O)c1cccs1)C(=O)N2	none
O=C(NCc1ccc(F)cc1)c1ccncc1	BoNT F protease inconclusive
C=CCn1c(SCC(=O)Nc2cc(NC(C)=O)ccc2OC)nnc1-c1ccccn1	BoNT A protease inconclusive, Autofluor counter 19382
C/C(=N\NS(=O)(=O)c1ccc(C)c([N+](=O)[O-])c1)c1cc2ccccc2o1	Autofluor counter 16518
CCCCSc1nsc(NC(C)=O)n1	Autofluor counter 22275
COCCn1c(SCC(=O)Nc2cccc(C)n2)nnc1-c1ccco1	none
O=S(=O)(c1ccc(Br)cc1)c1nc(-c2ccccc2)oc1NCCN1CCOCC1	none
CC(C)c1ccc(/C=C2\SC(=O)N(CC(=O)NC3CCS(=O)(=O)C3)C2=O)cc1 (configuration not stated)	none
C/C(=N\NS(=O)(=O)c1ccc(Cl)c([N+](=O)[O-])c1)c1cc2ccccc2o1	BoNT A protease inconclusive, Autofluor counter 22417
Cc1nn(Cc2ccccc2)c(Cl)c1/C=C/C(=O)OC(C)C(=O)N1CCCC1 (configuration not stated)	none
C(#Cc1ccc(C#CCN2CCOCC2)cc1)CN1CCOCC1	Autofluor counter 17459
CCn1c(COC(=O)CNC(=O)c2cc(OC)c(OC)c(OC)c2)nc2cc(S(=O)(=O)N(C)C)ccc21	none
C/C(=N\NC(=O)c1ccccc1O)c1ccc(NC(=O)Cc2ccccc2)cc1	none
CCNC(=S)NNC(=O)c1cc(-c2cc(C)ccc2C)nc2ccccc12	Autofluor counter 19654
CC(c1cccs1)N(Cc1ccco1)C(=O)Nc1ccc(Cl)c(Cl)c1 (configuration not stated)	Autofluor counter 17014
Cc1cc(C)cc(NC(=O)CN2CCN(c3ncccn3)CC2)c1	Autofluor counter 22652
Cc1cccc(NC(=O)C2CCN(c3nccc(C)n3)CC2)c1	BoNT A protease inconclusive, Autofluor counter 20388
Cc1[nH]n(-c2ccccc2)c(=O)c1CCO	none

Compound activity (PubChem BioAssay)
